# According to PubChem BioAssay (NCATS):
# Results filed as inconclusive are left out. Activity calls are given as the source filed them. Calls come from the whole dose curve; as a rule, active = well fitted inhibition curve with a large enough effect; inconclusive = small, poorly fitted or top-dose-only effect; inactive = flat fitted curve, though single readings scatter.
# Target: Calcium and integrin-binding protein 1 (Homo sapiens) (UniProt Q99828)
# Experiment: Primary qHTS for Identification of Calcium Integrin Binding Protein 1 (CIB1) Competitor (AID 1508620); note: top concentration of the series differs between compounds
# Conditions: CIB1-GST / FITC-alphaIIb peptide fluorescence polarization; series mostly up to 114 µM; activity change, negative = inhibition: at the top concentration
# How it was run: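 Fluorescence polarization competition: GST-tagged CIB1 (1 uM final) preincubated with compound 15 min at room temperature, then FITC-labelled alphaIIb peptide (100 nM final) added. After 15 min at room temperature, polarization read at Ex 480/Em 540.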
# % is set by controls: 0 for no effect and ±100 for the full control effect.
# Calcium and integrin-binding protein 1 (Homo sapiens), sequence (Q99828 whole entry, looked up): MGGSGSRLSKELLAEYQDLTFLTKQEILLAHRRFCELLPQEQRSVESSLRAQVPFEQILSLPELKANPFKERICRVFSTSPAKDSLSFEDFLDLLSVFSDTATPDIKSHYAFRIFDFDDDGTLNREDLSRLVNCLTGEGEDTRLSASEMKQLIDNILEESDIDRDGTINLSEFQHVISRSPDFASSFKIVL
row,Compound,"activity change, negative = inhibition"
1,CC1C(=O)CC2C3CCC(C(=O)O)C12CC3(C)CO (stereo not given),-0.151% (inactive)
2,C=CC[C@]12C[C@@H](OC)C(=O)C(OC)=C1O[C@@H](c1cc(OC)c3c(c1)OCO3)[C@@H]2C,2.02% [at 57.7 µM] (inactive)
3,CC1=C(CCC(C)CC(=O)O)[C@@]2(C)CCCC(C)(C)C2CC1=O (stereo not given in full),-3.07% [at 57.7 µM] (inactive)
4,CC(C)(C)c1cc(Br)cc([C@H](CC(=O)O)NC(=O)CNC(=O)c2cc(O)cc(NC3=NCC(O)CN3)c2)c1 (stereo not given in full),5.6% (inactive)
5,Nc1nc2c(c(N3CCNCC3)n1)CCC1=C2[C@@H]2CCCC[C@@H]2O1,6.81% (inactive)
6,COC(C(=O)N1Cc2[nH]nc(NC(=O)c3ccc(N4CCN(C)CC4)cc3)c2C1)c1ccccc1 (stereo not given),-0.238% (inactive)
7,O=C(NCC(O)CO)c1ccncc1Nc1ccc(I)cc1F (stereo not given),1.11% (inactive)
8,CC(=O)N[C@@H](C(=O)O[C@H]1CCC(C)(C)[C@@H]2CCC3=C(COC3=O)[C@@]12C)C(C)C,-3.79% [at 57.7 µM] (inactive)
9,C=C1C(OC(C)=O)CCC2(C)CC3(OC)OC(=O)C(C)=C3CC12 (stereo not given),2.33% [at 57.7 µM] (inactive)
10,C[C@H](N)C(=O)N[C@@H](Cc1ccc(O)cc1)C(=O)N1CCC[C@H]1C(=O)NCC(=O)N[C@@H](CCCCN)C(=O)N[C@@H](Cc1ccccc1)C(N)=O,-3.04% [at 30.2 µM] (inactive)
11,O=C(c1ccccc1)c1ccc2nc(NC(=O)c3csc(C4CCN(c5ncnc6ccsc56)CC4)n3)[nH]c2c1,4.9% (inactive)
12,C[C@@H]1C[C@@H](O)[C@@]23CO[C@@H](O)[C@@H]2CCC[C@@H]3[C@@]12C[C@@H](c1ccoc1)OC2=O,-12.2% [at 57.7 µM] (inactive)
13,O=C(CCc1ccccc1)N1CCC(O)(Cn2cnc3cc(Cl)ccc3c2=O)CC1,-3.08% (inactive)
14,COC1C(CO)OC(n2cnc3c(=O)[nH]cnc32)C1O (stereo not given),-1.21% (inactive)
15,COc1ccc(CNC(=O)c2cc(-c3cncc(C)c3)ncc2-c2nccs2)nc1OC,2.08% (inactive)
16,C=C1C[C@]23C[C@H]1[C@@H](O)C[C@H]2[C@@]12C=C[C@H](O)[C@@](C)(C(=O)O1)[C@H]2[C@@H]3C(=O)O,-0.601% [at 57.7 µM] (inactive)
17,O=C(O)c1ccccc1NC(=O)N1CCC(c2ccccc2C(F)(F)F)CC1,-1.85% (inactive)
18,CC(C)=CCC[C@](C)(O[C@@H]1O[C@H](CO[C@@H]2O[C@H](CO)[C@@H](O)[C@H](O)[C@H]2O)[C@@H](O)[C@H](O)[C@H]1O)C1CC[C@]2(C)[C@@H]1[C@H](O)CC1[C@@]3(C)CC[C@H](O[C@@H]4O[C@H](CO)[C@@H](O)[C@H](O)[C@H]4O[C@@H]4O[C@H](CO)[C@@H](O)[C@H](O)[C@H]4O)C(C)(C)[C@@H]3CC[C@]12C (stereo not given in full),-0.481% [at 30.2 µM] (inactive)
19,C/C1=C\CCC2=C[C@@H](OC2=O)c2c(C)coc2C1,3.46% (inactive)
20,C/C=C/C=C/C(O)=C1\C(=O)[C@]2(C)C3C(C(=O)CC/C=C/C)=C(O)C4(C)C1[C@]1(C)O[C@@]4(O)[C@@]3(C)O[C@@]12O,-0.588% [at 57.7 µM] (inactive)
21,NCCCNc1ccc(Nc2nccc(Nc3cc(C4CC4)[nH]n3)n2)cc1,-11.9% (inactive)
22,C=C1C(=O)OC2/C=C(\CO)CC/C=C(\C=O)CC(OC(=O)CC(C)C)C12 (stereo not given),3.99% [at 57.7 µM] (inactive)
23,CC1CC2OC3(OC2C(C)(C)O)C1C1(C)CCC24CC25CCC(O[C@@H]2OC[C@@H](O)[C@H](O)[C@H]2O)C(C)(C)C5CC=C4C1(C)C3O (stereo not given in full),1.42% [at 30.2 µM] (inactive)
24,C=C1C(OC2OCC(O)C(O)C2O)CC2C(C)(C)C(O)CCC2(C)C1CC/C(C)=C\CO (stereo not given),1.93% [at 57.7 µM] (inactive)
25,CN(c1ccccc1CNc1nc(Nc2ccc3c(c2)CC(=O)N3)ncc1C(F)(F)F)S(C)(=O)=O,1.35% (inactive)
